Experimental data reported in PubChem BioAssay AID493045 (Broad Institute, 2011).
Potency and affinity values are given separately. Calls of active or inactive are those of the source.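 The calls were made as follows: active = viability loss with fitted half-maximal dose at or below ten times the top valid dose; inconclusive = flat loss of 30 to 70 percent, or a poor fit; inactive = flat within 30 percent, weak potency, or rising signal.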

Test: HRAS-V12 fibroblast viability reduction – cell-based, Alamar Blue, dry powder, Ras selective lethality project, primary screen (AID 493045)
Details: BJeLR (HRASV12) fibroblasts viability, 48 h; series mostly up to 45 µM

Structure (SMILES)	outcome
COc1ccc(N(C(=O)[C@@H](C)Cl)C(C(=O)NCCc2ccccc2)c2cccs2)cc1Cl (stereo partly specified)	inactive
CCC(=O)N(c1ccc(OC)c(Cl)c1)C(C(=O)NCCc1ccccc1)c1cccs1 (stereo unspecified)	inactive
COc1ccc(N(C(=O)CSc2ncccn2)C(C(=O)NCCc2ccccc2)c2cccs2)cc1Cl (stereo unspecified)	inactive
O=C(c1[nH]ncc1[N+](=O)[O-])N1CCN(C(c2ccccc2)c2ccccc2)CC1	inactive
COc1ccc(N(C(=O)CO)C(C(=O)NCCc2ccccc2)c2cccs2)cc1Cl (stereo unspecified)	inactive
COCC(=O)N(c1ccc(OC)c(Cl)c1)C(C(=O)NCCc1ccccc1)c1cccs1 (stereo unspecified)	inactive
